In PubChem BioAssay AID686978 (National Center for Advancing Translational Sciences (NCATS), 2013):
The campaign covered roughly 420,000 compounds. About 64,000 (15%) were called active. Another 27% or so got no clear call; they are omitted. Only a sample is shown. Unmarked numbers belong to inactive results. Calls follow the shape of the dose curve; as a rule, active = well fitted inhibition curve with a large enough effect; inconclusive = small, poorly fitted or top-dose-only effect; inactive = flat fitted curve, though single readings scatter.

Test: qHTS for Inhibitors of human tyrosyl-DNA phosphodiesterase 1 (TDP1): qHTS in cells in absence of CPT; also: nearly all actives have a fitted effect of over 55% in size
Details: DT40 Tdp1-/- hTDP1 cells, no CPT, ATP luminescence, 48 h; activity change, negative = growth inhibition: at 46.2 µM (top of the series)
In short: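 Chicken DT40 Tdp1-/- cells stably complemented with human TDP1 were seeded at 400 cells/well with DMSO in place of 20 nM camptothecin. After compound pinning, cells grew at least 48 hr at 37 °C; viability read by CellTiter-Glo luminescence.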
% is scaled to controls: 0 for no effect and ±100 for the full control effect; potency is read from the fitted curve at half-maximal effect.

| SMILES | activity change, negative = growth inhibition | Potency |
| --- | --- | --- |
| COc1ccc(C(=O)CSc2nc(C)cc(C)n2)cc1[N+](=O)[O-] | -27.1% |  |
| CSc1ncccc1C(=O)NCc1ccccc1Cl | 6.16% |  |
| COc1ccc(-c2c(-c3cc(OC)cc(OC)c3)n(C)c3ccc(-c4ccn[nH]4)cc23)cc1 |  | 25.9 µM (active) |
| Cc1ccc(-c2c(N)nc3ncccn23)cc1 | 6.62% |  |
| CC[N+]1(CC)CC2=Cc3ccccc3CC2C1 (centres undefined) | -19.9% |  |
| CCCc1nnc(NC(=O)CN2C(=O)c3ccccc3S2(=O)=O)s1 | 3.89% |  |
| N#Cc1ccc(-c2nc3c(Cl)cc(C(F)(F)F)cn3c2Cc2ccccc2C(F)(F)F)cc1 | -26.2% |  |
| CCCc1nn2c(=O)cc(CSCC(=O)Nc3cccc(C)c3)nc2s1 | 18.6% |  |
| COc1ccc(CN2C(=O)CN=C2Nc2ccc(C)cc2C)cc1 | 5.62% |  |
| Cc1nn(-c2ccccc2)c(Cl)c1/C=N/NC(=O)c1nn(C)cc1[N+](=O)[O-] | -28.7% |  |
| CCC1Oc2ccccc2N(CC(=O)NCCCN2CCN(CC)CC2)C1=O (centres undefined) | 10.1% |  |
| CN1CCN(c2ccc(S(=O)(=O)Nc3ccccc3)cc2[N+](=O)[O-])CC1 |  | 9.2 µM (active) |
| CCC1(C)Cc2c(sc3nc(SC)[nH]c(=O)c23)CO1 (centres undefined) | -2.82% |  |
| S=c1[nH]nc(Nc2ccccc2)s1 | -28.6% |  |
| C=CC(=O)c1ccc2ccccc2c1 |  | 2.31 µM (active) |
| O=C(N/N=C/c1ccccn1)c1ccc(S(=O)(=O)N2CCCCCC2)cc1 | -5.03% |  |
| CCOc1ncccc1C(=O)N(CC)CC(=O)Nc1ccc(NC(C)=O)cc1 | -13.9% |  |
| CCOc1ccc2nc(N(CCN(C)C)C(=O)c3ccc4ccccc4c3)sc2c1 | -5.15% |  |
| COC(=O)[C@@H]1C[C@H](NC(=O)c2ccccc2C(F)(F)F)CN1Cc1cccc(O)c1 | -9.99% |  |
| Cc1ccccc1-n1c(SCC(=O)Nc2cccc3ccccc23)nc(O)cc1=O | 18.6% |  |
| O=C(CCl)Nc1ccc(Sc2ccc(NC(=O)CCl)cc2)cc1 |  | 5.17 µM (active) |
| O=C(O)CC1(CC(=O)Nc2cccc(C(F)(F)F)c2)CCCC1 | -12.9% |  |
| CC(C)Oc1c(Br)cc(Br)cc1/C=N/NC(N)=S |  | 5.8 µM (active) |
| CCN(C(=O)COC(=O)c1c(C)nn(-c2ccccc2)c1Cl)c1c(N)n(Cc2ccccc2)c(=O)[nH]c1=O | 18.7% |  |
| COC(C/C=C/C(=O)[C@@H](C)OCc1ccccc1)OC |  | 18.4 µM (active) |
| COc1ccc(S(=O)(=O)N2CCC(C(=O)NCCC(=O)NCc3cccc(OC)c3)CC2)cc1 | -0.479% |  |

| SMILES | activity change, negative = growth inhibition | Potency |
| --- | --- | --- |
| CCCC(O)(c1ccc(OC)cc1)C(CN(C)C)c1ccccc1 (centres undefined) | -8.8% |  |
| CC[n+]1cc(C)ccc1/C=C/c1ccc(N(C)C)cc1 |  | 0.0259 µM (active) |
| O=C(c1cccs1)C1C(c2ccc(Br)cc2)NC(=S)NC1(O)C(F)(F)F (centres undefined) | -27.6% |  |
| Cc1cc(-c2ccnc(-n3ncc(C(=O)NC(C)(C)CO)c3C3CC3)n2)c(C)s1 |  | 23.1 µM (active) |
| Cc1ccc(S(=O)(=O)c2nc(NCCCn3ccnc3)sc2Cl)cc1 |  | 20.6 µM (active) |
| O=C(COc1cccnc1[N+](=O)[O-])Nc1ccc(Cl)cc1F | -10.4% |  |
| c1csc(-c2nnc(COc3ncnc4sccc34)o2)c1 | -2.27% |  |
| COc1ccc(Cl)cc1C(=O)NNC(=S)NC(=O)/C=C/c1ccco1 |  | 23.1 µM (active) |
| CSc1nc(N(C)NC(=O)c2cccc(C)c2)c2ccccc2n1 |  | 0.0146 µM (active) |
| O=C(NCCS(=O)(=O)N1CCN(c2ccccc2)CC1)c1ccco1 | -3.54% |  |
| O=C(O)c1ccc(S(=O)(=O)N2CCOCC2)o1 | -2.82% |  |
| Cc1ccccc1CNC(=O)CSc1nnc(C)c2c(C)n(-c3ccccc3)nc12 | -24.4% |  |
| COc1cc(NC(=O)c2cc(-c3ccc(F)cc3OC(C)C)n[nH]2)cc(OC)c1OC |  | 11.6 µM (active) |
| COc1ccc(-n2c(=O)c(-c3cn(C)c4ccccc34)nc3cnc(OC)nc32)cc1 | -3.92% |  |
| O=C1OC(c2ccc(Cl)cc2)=N/C1=C\c1cccnc1 |  | 16.4 µM (active) |
| CN(C)S(=O)(=O)c1ccc(C(=O)N(Cc2cccnc2)c2nc3c(F)cc(F)cc3s2)cc1 | -27.9% |  |
| CCOC(=O)c1c(NC(=O)c2ccc(Br)o2)sc2c1CCCC2 | -27.4% |  |
| Cn1ccc(=Nc2ccc(NC(=O)c3ccc(N=c4ccn(C)c5ccc([N+](=O)[O-])cc45)cc3)cc2)cc1 |  | 3.66 µM (active) |
| Cc1ccccc1C1CC(c2cccs2)=NN1S(C)(=O)=O (centres undefined) | -7.12% |  |
| O=C(Nc1ccc(F)cc1)N1CCN(c2ccc(F)cc2)CC1 | -1.59% |  |
| Cc1ccc(-n2cnc3ncnc(-c4ccccc4)c32)cc1 | -16.9% |  |
| O=C1/C(=C\c2ccc([N+](=O)[O-])cc2)CS(=O)(=O)C/C1=C/c1ccc([N+](=O)[O-])cc1 |  | 0.0231 µM (active) |
| Cc1ccc(O/C=C2\OC(=O)c3ccccc32)cc1 | 4.91% |  |
| Cc1ccc(NC(=O)CSc2nnc(CNC(=O)c3ccccc3F)o2)cc1Cl | 6.65% |  |
| CC(=O)OCC1(O)CC23CCC4c5ccoc5CCC4(C)C2CCC1C3 (centres undefined) |  | 14.6 µM (active) |
| COc1cc(-c2cc3n(C)c(C)c(CCC(=O)Nc4ccc(F)cc4)c(=O)n3n2)cc(OC)c1OC | -24% |  |

| SMILES | activity change, negative = growth inhibition | Potency |
| --- | --- | --- |
| Cc1ccc(C)c(N(CC(=O)NCc2ccco2)C(=O)CCC(=O)Nc2ccccn2)c1 | -29.9% |  |
| O=C(COC(=O)c1cc2c(s1)CCCC2)NCc1ccccc1Cl | -5.8% |  |
| C[C@]12CC[C@H](O)CC1=CCC1C2CC[C@@]2(C)C1CC[C@@H]2NC(=O)CCC(=O)O (some centres undefined) | -8.9% |  |
| CCN(CC)CCCN=Cc1c(O)n(-c2ccc(C)cc2)c(=O)c2ccccc12 | -22.5% |  |
| CC(=O)NC(NC(=S)Nc1c(C)n(C)n(-c2ccccc2)c1=O)C(Cl)(Cl)Cl (centres undefined) | 6.77% |  |
| COc1cccc(/C(C)=N/Nc2ncc(Cl)cc2Cl)c1 | -17.6% |  |
| CC(C)(C)n1cnnc1Sc1ccc([N+](=O)[O-])cn1 | -18.6% |  |
| Cc1cc(C(F)(F)F)n2ncc(-c3ccccc3)c2n1 | -3.95% |  |
| CC(C)c1ccc(NC(=O)CCN2C(=O)c3ccc([N+](=O)[O-])cc3C2=O)cc1 | -9.27% |  |
| CCC(C(=O)Nc1ncccn1)(C(F)(F)F)C(F)(F)F | -8.1% |  |
| COc1ccc(OCCCON2C(=O)c3ccccc3C2=O)cc1 | -0.348% |  |
| C[C@H]1CC[C@]2(O[C@@H](CCO)C[C@@H](O)[C@@H]2O)O1 | -14.8% |  |
| CCOc1cccc2cc(C(=O)OCC(=O)Nc3c(C)cccc3CC)c(=O)oc12 | -14.4% |  |
| Cc1ccc(N2C(=O)CC(Sc3ncn[nH]3)C2=O)cc1 (centres undefined) |  | 4.61 µM (active) |
| COc1ccc(NC(=O)Cn2c(=O)n(Cc3ccco3)c(=O)c3ccccc32)cc1 | -3.08% |  |
| COc1ccccc1CNS(=O)(=O)CC12CCC(CC1=O)C2(C)C (centres undefined) | 3.54% |  |
| O=C(Nc1ccc(Cl)cc1)c1cnn2c1NC(=C1CC1)C=C2C(F)F | 0.994% |  |
| CCCOC(=O)c1cc2ccccc2oc1=O | -15.6% |  |
| COc1cccc(CNC(=O)Cn2ncn3c(cc4ccccc43)c2=O)c1 | -13.4% |  |
| c1ccc(NCc2cccc3ccccc23)nc1 | 2.55% |  |
| Cn1c(=O)c(=O)n(C)c2cc(S(=O)(=O)NCCc3ccccc3)ccc21 | -4.87% |  |
| Cc1cc(S(=O)(=O)NCC(C)C)ccc1OCC(=O)NC1CC1 | 4.66% |  |
| CN(C)c1ccc(NC(=O)c2ccncc2)c2ccccc12 | -1.64% |  |
| Cc1noc(/C=C/N(C)C)c1S(=O)(=O)N1CCCC(C(=O)NCc2ccco2)C1 (centres undefined) | 1.87% |  |
| O=C1CCCCC1Sc1ccc(Cl)cc1[N+](=O)[O-] (centres undefined) | -19.5% |  |
| CCCn1nc(NS(=O)(=O)c2ccccc2)c2cc3cc(C)ccc3nc21 | -7.69% |  |

| SMILES | activity change, negative = growth inhibition | Potency |
| --- | --- | --- |
| CS(=O)(=O)c1cccc(-c2ccc3nncn3c2)c1 | -1.13% |  |
| O=C(CC[C@H]1O[C@@H](n2ccc(=O)[nH]c2=O)[C@H](O)[C@@H]1O)N[C@H](Cc1ccccc1)C(=O)NCc1ccco1 | 24.1% |  |
| CCCn1nnnc1NCc1ccc(CC)cc1 | -10.5% |  |
| O=C(Nc1ccccc1-c1ccccc1)c1cccs1 |  | 23.1 µM (active) |
| CNC(=O)N1c2ccccc2C=Cc2ccccc21 | -7.48% |  |
| O=C(NC(=S)Nc1ccc(Br)cc1F)C1CCCCC1 | -23.3% |  |
| Cn1c(=O)cc(OCC(=O)N2CCN(c3ccccc3)CC2)c2ccccc21 | 1.19% |  |
| COc1ccccc1NS(=O)(=O)c1ccc(C)c(C(=O)NCC(c2ccco2)N(C)C)c1 (centres undefined) | 6.61% |  |
| O=C(CSc1nnc(N2CCOCC2)n1-c1cccc(F)c1)N1CCN(c2ccccn2)CC1 | -13.3% |  |
| Cc1cccc(C(=O)NCCCN(C)CCCNC(=O)c2cccc(C)c2)c1 | -2.23% |  |
| O=S(=O)(Nc1ncnc2sccc12)c1cccc(F)c1 | -22.3% |  |
| CC(=O)Nc1cc2ccc(OC(C)=O)cc2oc1=O | -20% |  |
| CN1CCN(c2ccc(S(=O)(=O)N3CCOCC3)cc2NC(=O)CCc2ccccc2)CC1 | 10.5% |  |
| COC(=O)c1ccc(NC(=O)CSc2nncc3ccc(OC)c(OC)c23)cc1 | -16.5% |  |
| C=CCNC(=O)C1CC=CCC1C(=O)O (centres undefined) | -1.68% |  |
| CC(C)OCCCn1c(SCC(=O)c2ccccc2)nc2c(sc3ccccc32)c1=O | 7.97% |  |
| COc1ccc(NC(=O)CCCC2CCCCC2)c(OC)c1 | -16.4% |  |
| O=C1CCC(C(=O)OCC(=O)Nc2ccc(OC(F)F)cc2)=NN1 | 2.66% |  |
| COc1ccc(-c2ccc(CN3C(CC(C)C)C(=O)N(Cc4cn(CC5CCCCC5)nn4)CCS3(=O)=O)cc2)cn1 (centres undefined) |  | 18.4 µM (active) |
| Cc1ccccc1-c1nc(C#N)c(NCc2ccco2)o1 | -18.2% |  |
| COc1ccc(NC(=O)CCN2CCCC2)c(OC)c1 | 0.0354% |  |
| COCCNc1ncnc2c1ncn2[C@H]1CN(Cc2ccc(OC)cc2)C[C@@H](CO)O1 | -11.2% |  |
| CCOc1ccc(C2C(C(=O)O)c3ccccc3C(=O)N2CCN2CCOCC2)cc1 (centres undefined) | -4.91% |  |
| COCCNC(=O)CSc1nc2c(n1-c1ccccc1)CCCC2 | -11.9% |  |
| COc1ccc(NC(=O)CCc2nnc3n(CC(C)C)c(=O)c4ccccc4n23)cc1OC | -22.6% |  |
| COc1ccc(-c2ccc(CCC(=O)O)n2-c2ccc(O)cc2)cc1 | -9.04% |  |
